# Laboratory results: PubChem BioAssay AID1259349 (Broad Institute, 2017)
# “And” between values parts separate entries of the source, which are not always exact repeats. Identical values can stand only once. Out of some 17,000 compounds screened, about 1,100 (6.5%) were called active.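 The calls were made as follows: active = z-score of -3 or lower, meaning strong loss of probe binding signal; inactive = the rest.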 Shown is part of a subset that was picked to be rich in actives. The source holds several records for some structures; these can differ, active in one and inactive in another.
# Target: Insulin-degrading enzyme (Homo sapiens) (UniProt P14735)
# Assay: displacers of FL-6b probe from IDE – biochemical, fluorescence anisotropy, probe displacement, primary screen (AID 1259349);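 also: His-tagged human IDE residues 42-1019 made in E. coli with 30 nM FL-6b probe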
# Settings: purified IDE, FL-6b probe fluorescence polarization; at 20 µM; stronger effect = lower value
# Chain of Insulin-degrading enzyme (Homo sapiens) (P14735 42-1019 limits assumed): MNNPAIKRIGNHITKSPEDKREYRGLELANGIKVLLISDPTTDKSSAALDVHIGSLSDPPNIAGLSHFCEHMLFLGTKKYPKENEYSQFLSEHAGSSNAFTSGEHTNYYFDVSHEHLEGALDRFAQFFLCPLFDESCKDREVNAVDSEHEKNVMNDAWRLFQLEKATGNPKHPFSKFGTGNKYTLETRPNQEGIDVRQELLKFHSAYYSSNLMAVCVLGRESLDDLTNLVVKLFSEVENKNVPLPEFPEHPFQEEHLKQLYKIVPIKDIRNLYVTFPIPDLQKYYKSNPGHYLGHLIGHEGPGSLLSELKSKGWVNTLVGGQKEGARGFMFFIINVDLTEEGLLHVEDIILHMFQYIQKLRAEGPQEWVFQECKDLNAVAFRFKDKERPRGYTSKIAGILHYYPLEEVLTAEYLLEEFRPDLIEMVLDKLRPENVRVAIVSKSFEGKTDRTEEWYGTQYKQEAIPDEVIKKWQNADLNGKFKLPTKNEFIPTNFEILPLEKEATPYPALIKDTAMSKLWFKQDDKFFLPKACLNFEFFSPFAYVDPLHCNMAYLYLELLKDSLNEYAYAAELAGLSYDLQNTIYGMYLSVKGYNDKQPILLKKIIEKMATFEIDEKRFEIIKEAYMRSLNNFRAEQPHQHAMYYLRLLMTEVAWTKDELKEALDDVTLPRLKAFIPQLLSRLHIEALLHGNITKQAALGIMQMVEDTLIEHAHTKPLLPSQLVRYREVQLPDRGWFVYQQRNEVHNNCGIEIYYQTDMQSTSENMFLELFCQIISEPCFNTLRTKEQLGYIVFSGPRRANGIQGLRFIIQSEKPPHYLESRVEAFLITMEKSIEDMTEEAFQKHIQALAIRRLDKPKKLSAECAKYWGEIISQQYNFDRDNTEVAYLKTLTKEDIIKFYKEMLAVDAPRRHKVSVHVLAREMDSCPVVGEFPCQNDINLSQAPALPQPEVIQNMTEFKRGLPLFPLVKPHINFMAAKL
row,SMILES,z-score
1,Cc1ccccc1-c1ccc(C2[C@@H]3CN(C(=O)C4CCCCC4)C[C@H]2N3)cc1 (some centres not stated),1.9 (inactive) and -13.9 (active)
2,CCCNC(=O)N1[C@@H]2Cn3c(ccc(-c4ccc(OC)cc4)c3=O)[C@H]1[C@@H](C(=O)NC1CCC1)[C@@H]2CO,-0.305 (inactive)
3,COc1cccc(C#Cc2ccc([C@@H]3[C@H]4CN(C(=O)Cc5ccccc5)CC(=O)N4[C@H]3CO)cc2)c1,-0.17 (inactive)
4,CN(C)C(=O)c1ccc(-c2ccc([C@@H]3[C@H](C#N)N(C(=O)C4CC4)[C@H]3CO)cc2)cc1,-0.273 (inactive)
5,N#Cc1cccc(-c2ccc(C3[C@@H]4CNC[C@H]3N4)cc2)c1 (some centres not stated),-0.64 (inactive)
6,OC[C@H]1[C@H](c2ccc(-c3cccnc3)cc2)[C@H]2CN(Cc3ccccn3)CCCCN21,-3.14 (active)
7,C[C@H](NC(=O)C[C@H]1CC[C@H]2[C@@H](COC[C@H](O)CN2C(=O)Nc2cccc(Cl)c2)O1)c1ccccc1,1.23 (inactive)
8,CN1C(=O)c2cc(NC(=O)Nc3ccccc3Cl)ccc2OC[C@H]2O[C@H](CC(=O)NCCCN3CCOCC3)CC[C@H]21,-1.04 (inactive)
9,C[C@H]1CN([C@@H](C)CO)S(=O)(=O)c2ccc(C#CC3(O)CCCC3)cc2O[C@@H]1CN(C)C(=O)Nc1cccc(F)c1,-0.533 (inactive)
10,O=C(c1ccccc1F)N1CC(=O)N2[C@H](CO)[C@@H](c3ccc(-c4cccnc4)cc3)[C@H]2C1,-0.211 (inactive)
11,Cc1ccc(-c2ccc([C@H]3[C@H](CO)N4CCCCN(Cc5cncnc5)C[C@@H]34)cc2)cc1,3.25 (inactive)
12,COc1ccc(C#Cc2ccc([C@@H]3[C@@H](CO)N4CCCCN(C(=O)c5ccncc5)C[C@@H]34)cc2)cc1,-0.38 (inactive)
13,O=C(CN1CCOCC1)N1CCCCN2[C@H](CO)[C@H](c3ccc(-c4ccccc4)cc3)[C@@H]2C1,-0.341 (inactive)
14,CC(C)CC#Cc1ccc([C@H]2[C@@H](CO)N3C(=O)CN(C(=O)CN4CCOCC4)C[C@H]23)cc1,2.46 (inactive)
15,O=C(C1CCCCC1)N1CC(=O)N2[C@H](CO)[C@@H](c3ccc(C#Cc4cccc(F)c4)cc3)[C@@H]2C1,1.96 (inactive)
16,COc1ccc2c3c([nH]c2c1)[C@H](CO)N(C(=O)Nc1ccc(F)cc1)CC31CCN(CC2CCOCC2)CC1,-0.0173 (inactive)
17,N#C[C@H]1[C@H](c2ccc(-c3ccccc3)cc2)[C@@H](CO)N1C(=O)Cc1ccccc1,1.03 (inactive)
18,C[C@H]1CN([C@@H](C)CO)C(=O)CCCn2nncc2CO[C@H]1CN(C)S(=O)(=O)c1ccccc1C#N,-0.585 (inactive)
19,COc1ccc2c3c([nH]c2c1)[C@H](CO)N(Cc1ccccc1Cl)CC31CN(C(=O)C2CC2)C1,-4.06 (active)
20,Cc1ccc(-c2ccc([C@H]3[C@H](CO)N4C(=O)CN(S(=O)(=O)c5cccc(F)c5)C[C@@H]34)cc2)cc1,1.91 (inactive)
21,N#C[C@H]1N[C@H](CO)[C@@H]1c1ccc(C#Cc2ccccc2F)cc1,0.0442 (inactive)
22,N#C[C@H]1[C@H](c2ccc(C#Cc3ccc(F)cc3)cc2)[C@@H](CO)N1C(=O)C1CCCC1,6.39 (inactive)
23,O=C(C1CCCCC1)N1CC(=O)N2[C@H](CO)[C@@H](c3ccc(-c4ccccc4F)cc3)[C@@H]2C1,-3.81 (active)

row,SMILES,z-score
1,CCCNC(=O)N1[C@@H]2CNC[C@H]1C2c1ccc(-c2ccccc2)cc1 (some centres not stated),0.774 (inactive) and 1.73 (inactive)
2,C[C@@H]1CN([C@H](C)CO)C(=O)c2c(c3ccccc3n2C)-c2ccccc2CO[C@H]1CN(C)C(=O)[C@@H](Cc1ccccc1)N(C)C,-1.45 (inactive)
3,CCCNC(=O)N1[C@H](CNC(=O)c2cccc(F)c2)[C@H](c2ccccc2)[C@@H]1CO,1.46 (inactive)
4,CN(C)C(=O)c1cccc(-c2ccc([C@H]3[C@H](CO)N4C(=O)CN(C(=O)Cc5ccccc5)C[C@@H]34)cc2)c1,3.83 (inactive)
5,Cn1cnc(S(=O)(=O)N2C[C@@H]3N[C@H](C2)C3c2ccc(-c3ccccc3F)cc2)c1 (some centres not stated),0.547 (inactive) and 0.421 (inactive)
6,Cc1cccc(-c2ccc([C@@H]3[C@H]4CN(C(=O)c5ccccc5)CC(=O)N4[C@H]3CO)cc2)c1,-8.7 (active)
7,COc1ccccc1-c1ccc([C@@H]2[C@@H](CO)N3CCCCN(S(=O)(=O)c4cn(C)cn4)C[C@H]23)cc1,-2.23 (inactive)
8,OC[C@H]1[C@H](c2ccc(-c3cccc(F)c3)cc2)[C@@H]2CN(Cc3cncnc3)CCCCN12,0.665 (inactive)
9,N#C[C@@H]1[C@@H](c2ccccc2)[C@@H](CO)N1C(=O)Cc1ccccc1,0.975 (inactive)
10,CN(C)C(=O)c1cccc(-c2ccc(C3[C@@H]4CN(S(=O)(=O)c5ccc(F)cc5)C[C@H]3N4)cc2)c1 (some centres not stated),4.34 (inactive) and 3.12 (inactive)
11,CC(C)C#Cc1ccc([C@@H]2[C@@H](C#N)N(C(=O)C3CC3)[C@@H]2CO)cc1,1.34 (inactive)
12,CC(C)C#Cc1ccc([C@H]2[C@@H](C#N)N(C(=O)CN(C)C)[C@H]2CO)cc1,0.732 (inactive)
13,CN(C)C(=O)c1ccc(-c2ccc([C@H]3[C@H](CO)N4CCCCN(S(C)(=O)=O)C[C@@H]34)cc2)cc1,4.37 (inactive)
14,C/C=C/c1ccc([C@@H]2[C@@H](CO)N3C(=O)CN(C(=O)Nc4cccc(OC)c4)C[C@@H]23)cc1,0.379 (inactive)
15,OC[C@H]1[C@H](c2ccc(-c3ccccc3F)cc2)[C@H]2CN(Cc3cncnc3)CCCCN21,-3.23 (active)
16,C[C@@H]1CN([C@H](C)CO)C(=O)c2cc(NC(=O)Cc3ccccc3)ccc2O[C@@H](C)CCCCO[C@@H]1CN(C)Cc1ccncc1,-1.57 (inactive)
17,O=C(c1cccc(F)c1)N1CCCCN2[C@@H](CO)[C@H](c3ccc(-c4cncnc4)cc3)[C@@H]2C1,1.94 (inactive)
18,CCCC#Cc1ccc([C@H]2[C@H](CO)N3CCCCN(S(=O)(=O)CC)C[C@@H]23)cc1,3.45 (inactive)
19,COc1cccc(-c2ccc([C@@H]3[C@@H](C#N)N(C(=O)c4ccccn4)[C@H]3CO)cc2)c1,-4.27 (active)
20,COc1cccc(S(=O)(=O)Nc2ccc3c(c2)[C@@H]2C[C@H](CC(=O)NC4CCCCC4)O[C@H](CO)[C@@H]2O3)c1,0.0301 (inactive)
21,Cc1ccccc1-c1ccc([C@H]2[C@@H](CO)N3C(=O)CN(C(=O)c4cccnc4)C[C@@H]23)cc1,-8.42 (active)
22,O=C(C1CCCCC1)N1CC(=O)N2[C@H](CO)[C@H](c3ccc(-c4ccccc4F)cc3)[C@H]2C1,-2.1 (inactive)
23,Cc1ccc(-c2ccc(C3[C@H]4CNC[C@@H]3N4S(=O)(=O)c3ccccc3C)cc2)cc1 (some centres not stated),1.05 (inactive) and 2.8 (inactive)

row,SMILES,z-score
1,O=C(C1CC1)N1CCCCN2[C@H](C1)[C@@H](c1ccc(-c3cccc(F)c3)cc1)[C@@H]2CO,-3.66 (active)
2,COc1ccccc1C#Cc1ccc([C@@H]2[C@H](CO)N3CCCCN(CCC(F)(F)F)C[C@@H]23)cc1,-8.07 (active)
3,OC[C@H]1[C@@H](c2ccc(-c3ccccc3F)cc2)[C@@H]2CN(Cc3ccncc3)CCCCN12,-0.42 (inactive)
4,CCCNC(=O)N1[C@H](CO)[C@@H](c2ccc(-c3ccc(C(=O)N(C)C)cc3)cc2)[C@@H]1C#N,-1.53 (inactive)
5,CCCNC(=O)N1[C@H](C#N)[C@@H](c2ccc(C3=CCCC3)cc2)[C@H]1CO,0.0932 (inactive)
6,COCC(=O)N1CC2(C1)CN(Cc1ccccc1F)[C@@H](CO)c1[nH]c3cc(OC)ccc3c12,-1.64 (inactive)
7,CC(C)(O)C#Cc1ccc([C@H]2[C@H]3CN(C(=O)c4ccncc4)CCCCN3[C@H]2CO)cc1,0.748 (inactive)
8,CC(=O)N1[C@@H](CO)[C@@H](c2ccccc2)[C@@H]1CN(C)C(=O)CN1CCOCC1,0.517 (inactive)
9,O=C(c1cccc(F)c1)N1CCCCN2[C@H](CO)[C@H](c3ccc(C#CC4(O)CCCC4)cc3)[C@H]2C1,0.958 (inactive)
10,CN(C)C(=O)c1ccc(-c2ccc(C3[C@@H]4CN(C(=O)Nc5ccccc5)C[C@H]3N4)cc2)cc1 (some centres not stated),0.753 (inactive)
11,N#C[C@H]1[C@@H](c2ccc(-c3ccccc3F)cc2)[C@H](CO)N1C(=O)c1ccccn1,-3.67 (active)
12,OC[C@@H]1[C@@H](c2ccc(-c3ccccc3F)cc2)[C@@H]2CN(Cc3cncnc3)CCCCN12,-0.419 (inactive)
13,CN(C)C(=O)c1cccc(-c2ccc(C3[C@H]4CNC[C@@H]3N4C(=O)Nc3ccccc3F)cc2)c1 (some centres not stated),1.08 (inactive) and 3.82 (inactive)
14,CCc1sc(N2[C@@H](C#N)[C@@H](c3ccccc3-c3ccccc3)[C@@H]2CO)nc1C,1.04 (inactive)
15,COc1cccc(-c2ccc([C@H]3[C@H]4CN(C(=O)NC(C)C)CC(=O)N4[C@H]3CO)cc2)c1,-10.1 (active)
16,CCS(=O)(=O)N1CCCCN2[C@@H](CO)[C@@H](c3ccc(-c4ccccc4)cc3)[C@@H]2C1,-3.06 (active)
17,O=C(C[C@H]1CC[C@@H]2NC[C@H](O)COC[C@H]2O1)NCCN1CCCCC1,-0.195 (inactive)
18,COc1ccc2c3c([nH]c2c1)[C@@H](CO)N(C(=O)C1CC1)CC31CCN(C(=O)c2ccncc2)CC1,1.3 (inactive)
19,COc1ccccc1NC(=O)N1CCCCN2[C@@H](CO)[C@@H](c3ccc(C#Cc4ccccc4)cc3)[C@@H]2C1,-2.86 (inactive)
20,N#C[C@@H]1N[C@H](CO)[C@@H]1c1ccc(/C=C/c2ccccc2)cc1,0.0442 (inactive)
21,C[C@@H](O)C#Cc1ccc([C@H]2[C@H](CO)N3CCCCN(C(=O)c4ccc5c(c4)OCO5)C[C@@H]23)cc1,-0.442 (inactive)
